Screening data (PubChem BioAssay)
IL-1B inflam inh: qHTS for Inhibitors of Inflammasome Signaling: IL-1-beta AlphaLISA Primary Screen; THP-1 LPS/ATP IL-1B secretion, AlphaLISA, 16 h; hits give low values; activity change, % at 57.5 µM; 360,000 tested, 4.7% active; in the data active means activity change below about -50%; inconclusive means mostly about -30% to -49%
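Secreted IL-1B measured by AlphaLISA bead assay after 16 h compound exposure of THP-1 cells; compounds (final up to 57.5 uM) added 1 h before LPS (250 ng/mL) and ATP (1.25 mM) stimulation; lower signal means less secretion.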
BCR signal inh: qHTS Assay to Find Inhibitors of Chronic Active B-Cell Receptor Signaling | ABC-DLBCL IkBa-CBG/CBR reporter, luminescence ratio, 4 h | AID 493014, 2011 | Potency, µM (titrated, usually from 46.1 µM), actives largely listed as inhibitors | 340,000 tested, 0.05% active; active means well fitted inhibition curve with a large enough effect in the signal ratio, with a control signal flat, not every such curve was filed as active; inconclusive means small, poorly fitted or top-dose-only effect, or effect the other way, or a change in a side signal; the % refers to the signal ratio
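Compounds up to 46 uM were incubated four hours with TMD8 cells whose green CBG68 luciferase is fused to IkappaBalpha; red CBR luminescence normalised the signal, and concentration-effect curves were fitted to fusion, red and ratio data.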
DT40 TDP1 no CPT: qHTS for Inhibitors of human tyrosyl-DNA phosphodiesterase 1 (TDP1): qHTS in cells in absence of CPT. DT40 Tdp1-/- hTDP1 cells, no CPT, ATP luminescence, 48 h. Potency, µM (highest dose often 46.2 µM), usual class: inhibitors. 420,000 tested, 15% active. AID 686978, 2013; further: nearly all actives have a fitted effect of over 55% in size
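Camptothecin absent (DMSO only). Human TDP1-complemented DT40 knockout cells, 400 cells/well, 37 °C for minimum 48 hr; ATP measured via CellTiter-Glo, 30 min dark incubation, luminescence.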
TDP1 cell CPT: qHTS for Inhibitors of human tyrosyl-DNA phosphodiesterase 1 (TDP1): qHTS in cells in presence of CPT | AID 686979, 2013 | chicken DT40 Tdp1-/-;hTDP1 cells + 20 nM CPT, ATP luminescence, 48 h | 420,000 tested, 12% active | Potency, µM (top dose mostly 46.2 µM), usual class: inhibitors; further: nearly all actives have a fitted effect of over 55% in size
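Chicken DT40 Tdp1-/- cells complemented with human TDP1, 400 cells/well, exposed to compounds plus 20 nM camptothecin for at least 48 h at 37 C; viability read as ATP content by CellTiter-Glo luminescence.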
SW480 rerep: A quantitative high throughput screen for small molecules that induce DNA re-replication in SW480 colon adenocarcinoma cells | SW480 DNA re-replication, Hoechst DNA content imaging, 48 h | 340,000 tested, 1.8% active | Potency, µM (titrated, usually from 46.1 µM), most hits filed as activators; further: nearly all actives have a fitted effect of over 55% in size
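Cells (250 per well) received 23 nL compound or DMSO by pin tool and were kept 48 hr at 37 C, 5% CO2. Nuclei were then stained with Hoechst for 40 min and scanned for DNA content.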
MCF10A rerep: A quantitative high throughput screen for small molecules that induce DNA re-replication in MCF 10a normal breast cells; MCF 10A DNA re-replication, Hoechst nuclear intensity, 48 h; Potency, µM (top dose mostly 46.1 µM), actives largely listed as activators; 350,000 tested, 2.9% active; AID 624296, 2012; further: nearly all actives have a fitted effect of over 50% in size
A number is an active result; – = inactive; ? = inconclusive; · = no result given; ! = repeats disagree; [ ] = dose if it differs, or a comment. This is a sample that favours compounds with a hit; in the whole collection about 19% have one here. Unless noted, the call rests on the fitted dose curve; in most records, active means well fitted curve in the direction sought with a large enough effect; inconclusive means small, poorly fitted or top-dose-only effect, or another doubt; inactive means no such curve, though single readings can be large; an effect the other way counts as inactive or inconclusive.

SMILES	IL-1B inflam inh	BCR signal inh	DT40 TDP1 no CPT	TDP1 cell CPT	SW480 rerep	MCF10A rerep
CC1(C)CCC[C@@]2(C)CC=C(C(=O)O)[C@@H]3C[C@]312	–	–	–	–	–	?
CC1=C(C(=O)Nc2ccc(C)cc2C)C(c2ccc(O)cc2)n2nnnc2N1 (centres undefined)	·	·	?	–	·	·
COc1ccccc1N(C)S(=O)(=O)c1ccc(C(=O)OCC(=O)Nc2cc(C)on2)cc1	–	–	–	–	–	–
CC(OC(=O)/C=C/c1ccco1)C(=O)Nc1cccc([N+](=O)[O-])c1 (centres undefined)	–	?	18µM	18µM	?	–
CCCCn1c(SCCN2CCCCC2)nc2c1c(=O)n(C)c(=O)n2C	–	·	–	–	·	·
COc1ccc(NC(=S)N(CCC(C)C)C2CCN(C(C)C)CC2)cc1	?	?	–	?	–	–
CCCCCCC(=O)NC(Nc1ccc(S(N)(=O)=O)cc1)C(Cl)(Cl)Cl (centres undefined)	–	–	?	?	–[9.22 µM]	–
O=C(Nc1cc(Oc2ccccc2)cc([N+](=O)[O-])c1)C12CC3CC(C1)CC(n1cnc(Cl)n1)(C3)C2	–	–	?	?	–	–
Cc1ccc(C)c(Cn2c(=O)cc(C(F)(F)F)c3c(C)nn(C)c32)c1	·	·	–	–	·	·
CN(C)c1ccc(/C=C/C(=O)c2ccc3c(c2)OCCO3)cc1[N+](=O)[O-]	–	–	–	–	–	–
O=C(NCc1ccc(F)cc1)c1ccc(CS(=O)(=O)Cc2ccc(F)cc2)o1	–	–	?	?	–[9.22 µM]	–
O=C(CNC(=O)N1CC(=O)Nc2ccccc21)Nc1ccc(Cl)cc1Cl	–	·	–	–	·	·
CCc1ccccc1NC(=O)CN1C(=O)COc2ccc(S(=O)(=O)Nc3ccccc3)cc21	·	·	25.9µM	18.4µM	·	·
Cn1c(=O)c2cc(NC(=O)NCc3ccc(Cl)cc3Cl)ccc2n1Cc1ccccc1	-60	·	?	?	·	·
CCCN(CCC)C(=O)C1CCCN(c2ncnc3onc(-c4ccc(F)cc4)c23)C1 (centres undefined)	·	·	16µM	5.2µM	·	·
CCOC(=O)C1CCCN(C(=O)c2ccc3c(c2)C(C)(C)CCC3(C)C)CC1 (centres undefined)	–	·	6.51µM	8.2µM	·	·
CCc1ccc(C(C(=O)NC(C)(C)CC)N(Cc2ccco2)C(=O)Cn2nnc3ccccc32)cc1 (centres undefined)	–	–	?	18µM	–	–
O=C(N/N=C/c1ccccc1O)c1cccc(C(F)(F)F)c1	–	?	3.3µM	5.2µM	?	?
CCOC(=O)/C(=C\C=C\c1ccccc1)NC(=O)c1ccccc1	-89.9	?	?	?	–	–
CN(c1ccccc1)S(=O)(=O)c1cccc(C(=O)NCc2ccccc2)c1	–	–	16µM	?	–	–
Cc1ccccc1-n1nnnc1SCC(=O)NCC1(N2CCOCC2)CCCCC1	–	–	?	?	–	–
NS(=O)(=O)c1ccc(CCNC(=O)COC(=O)C2CCN(c3ccc(C(F)(F)F)cn3)CC2)cc1	–	?	–	–	–	–
COc1ccccc1NC(=O)C(C(C)C)N1C(=O)c2ccccc2C1=O (centres undefined)	–	–	–	–	–	–
CCc1ccc(NC(=O)CN2C(=O)C(c3ccc(F)cc3)=NC2(C)C)cc1	·	·	–	–	·	·
COc1ccc2sc(N(CCN(C)C)C(=O)c3ccc4ccccc4c3)nc2c1	–	–	?	–	–	–
SMILES	IL-1B inflam inh	BCR signal inh	DT40 TDP1 no CPT	TDP1 cell CPT	SW480 rerep	MCF10A rerep
CCOC(=O)C1=C(C)N(CCCC(=O)O)C(=O)NC1c1ccc(OC)cc1 (centres undefined)	–	–	–	–	–	–
COc1cc2nc(Cl)nc(N3CCN(C)CC3)c2cc1OC	·	–	·	·	·	·
CC(C)(C)c1ccc2c(c1)OC(C(=O)N/N=C/c1ccc([N+](=O)[O-])o1)CO2 (centres undefined)	–	–	11.6µM	16.4µM	?	?
O=C(Nc1ncc(Cc2ccc(Cl)cc2Cl)s1)c1ccc([N+](=O)[O-])cc1	–	–	18µM	18µM	–	–
COc1ccccc1N(CC(O)CN1CCC(C)CC1)S(=O)(=O)c1ccccc1 (centres undefined)	–	–	–	?	–	–
O=CNc1cc(-c2ccccc2Oc2ccccc2)cn2c(-c3ccc(F)cc3)cnc12	–	·	10µM	?	·	·
C=CCNc1ncnc2c1ncn2[C@H]1CN(Cc2cc(OC)c(OC)c(OC)c2)C[C@@H](CO)O1	–	·	–	–	·	·
NCCCCc1ccc2ccc3cccc4ccc1c2c34	–	–	?	16µM	–	?
Cc1ccc(NC(=O)c2ccc3c(c2)OCO3)cc1S(=O)(=O)N1CCOCC1	–	?	?	?	–	–
Cc1ccc(CN(C(=O)Cn2nnc3ccccc32)C(C(=O)NCc2ccco2)c2cccs2)cc1 (centres undefined)	–	–	23µM	?	–	–
COc1ccc(OCC(O)CN2CC(C)OC(C)C2)cc1 (centres undefined)	–	–	–	–	–	–
